Active and inactive are the calls of the source.

The values that follow come from PubChem BioAssay.

Test [1] relates to Plasmodium falciparum Sir2 (PF13_0152, Sir2A). The test is described as follows: Plasmodium falciparum Sir2A binding compounds – biochemical, small-molecule microarray, 635 nm fluorescence, primary screen (AID 1098).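 Also: score merges spot fluorescence intensity with its signal-to-noise ratio.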 As to conditions: fluorescence 635 nm, higher = more signal.
Test [2] is described as follows: probe aDKK1 binding to arrayed compounds – biochemical, biotinylated probe, 635/667 nm fluorescence, primary screen (AID 1099).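 Also: score merges 667nm spot fluorescence with signal to noise across triplicate slides.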 As to conditions: small-molecule microarray, higher = more signal.
A short description of test [3]: probe aCHRDL2 binding to arrayed compounds – biochemical, biotinylated probe, 635/667 nm fluorescence, primary screen (AID 1100). As to conditions: small-molecule microarray, higher = more signal.
Test [4] can be described thus: change in splice reporter luminescence, either direction, cell-based, HEK293, spliceosome inhibition project, primary screen (AID 1101).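 Also: HEK293 cells carrying a splicing-competent luciferase reporter gene; test concentration not given here.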 As to conditions: HEK293 splicing luciferase reporter, 24 h, higher = more signal, called active from +8 up or from −8 down.
Test [5] addresses Fibroblast growth factor 10 (Homo sapiens) (UniProt O15520). The test is described as follows: compounds binding fibroblast growth factor 10 – biochemical, small-molecule microarray, 635 nm fluorescence, primary screen (AID 1102). As to conditions: FGF10 binding, fluorescence 635 nm, higher = more signal.
For test [6], the system named is glycogen synthase kinase-3 (GSK3A per assay name; protocol says GSK3B). The test is described as follows: compounds binding glycogen synthase kinase-3 – biochemical, small-molecule microarray, 635 nm fluorescence, GSK3A, primary screen (AID 1103). Also: the record names both GSK3A and GSK3B. As to conditions: fluorescence 635 nm, higher = more signal.
Test [7] addresses Epidermal growth factor receptor (Homo sapiens) (UniProt P00533). Description: compounds binding epidermal growth factor receptor – biochemical, small-molecule microarray, 635 nm fluorescence, primary screen (AID 1104).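 Also: score merges 667 nm emission intensity with spot signal to noise over triplicate slides.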 As to conditions: EGFR binding, higher = more signal.
The target in test [8] is Follistatin-related protein 3 (Homo sapiens) (UniProt O95633). The test is described as follows: compounds binding follistatin-related protein 3 – biochemical, small-molecule microarray, 635 nm fluorescence, primary screen (AID 1105).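 Also: score merges emission near 667 nm and signal to noise per printed spot across three slides.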 As to conditions: FSTL3 binding, higher = more signal.
In test [9] the target is Dickkopf-related protein 1 (Homo sapiens) (UniProt O94907). The test is described as follows: small molecules binding DKK1 protein – biochemical, small-molecule microarray, 635 nm fluorescence scan, primary screen (AID 1106).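 Also: score merges emission near 667 nm with signal to noise over three replicate slides.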 As to conditions: higher = more signal.
The subject of test [10] is Inhibin beta A chain (activin A). Description: small molecules binding activin A – biochemical, small-molecule microarray, 635 nm fluorescence scan, primary screen (AID 1107).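 Also: mouse activin A protein probed at 4.33 µg/mL on printed slides; score merges bound-protein fluorescence near 667 nm with spot signal-to-noise.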 As to conditions: INHBA, higher = more signal.
Test [11] has as its system Human papillomavirus type 1a protein E7 (residues 44-93). Description: small molecules binding HPV E7 44-93 – biochemical, small-molecule microarray, residues 44-93, 635 nm fluorescence, primary screen (AID 1108).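 Also: E7 fragment applied at 1 µg/mL in TBST for 1 h at 4 C; score combines spot fluorescence with its signal to noise ratio.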 As to conditions: fluorescence 635 nm, higher = more signal.
Test [12] in a line: hepatitis C replication reporter changes, two-sided – Huh7 cells, luciferase reporter, HCV replication inhibitor project, primary screen (AID 1109).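 Also: huh7 hepatoma cells harbouring a luciferase neomycin HCV replicon reporter; luciferase luminescence as measure of HCV replicon replication; test concentration not given here.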 As to conditions: Huh7 HCV replicon luciferase reporter, 48 h; higher = more signal.
The target in test [13] is Left-right determination factor 2 (Homo sapiens) (UniProt O00292). The test is described as follows: small molecules binding LEFTY2 protein – biochemical, small-molecule microarray, 635 nm fluorescence scan, primary screen (AID 1110). As to conditions: higher = more signal.
The target of test [14] is Calmodulin-1 (Homo sapiens) (UniProt P0DP23). Description: small molecules binding calmodulin-1 with EGTA – biochemical, small-molecule microarray, Cy5-labelled CALM1, profiling panel (AID 1111).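 Also: labelled calmodulin applied in Tris saline Tween buffer holding calcium plus EGTA and DTT.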 As to conditions: Cy5-CALM1 binding fluorescence, higher = more signal.
Test [15] has the same target. The test is described as follows: small molecules binding Ca-loaded calmodulin-1 – biochemical, small-molecule microarray, Cy5-labelled CALM1, plus calcium, artefact control for SMM control-protein annotation, profiling panel (AID 1112).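 Also: score merges spot fluorescence with signal to noise from triplicate slides.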 As to conditions: Cy5-CALM1 binding fluorescence, higher = more signal.
The nature of test [16]: probe aWnt5a binding to arrayed compounds – biochemical, biotinylated probe, 635/667 nm fluorescence, primary screen (AID 1113).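 Also: score merges 667 nm fluorescence intensity with signal-to-noise per printed feature.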 As to conditions: small-molecule microarray, higher = more signal.
Test [17] is described as follows: probe aShh binding to arrayed compounds – biochemical, biotinylated probe, 635/667 nm fluorescence, primary screen (AID 1114).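 Also: probe is biotin-labelled aShh protein from a stem cell growth factor screen; measures binding of labelled protein to compounds printed on the slide; score merges feature fluorescence at 667 nm with signal-to-noise.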 As to conditions: small-molecule microarray, higher = more signal.
A short description of test [18]: probe aNog binding to arrayed compounds – biochemical, biotinylated probe, 635/667 nm fluorescence, primary screen (AID 1115).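 Also: probe is biotinylated aNog protein used at 0.15 µg/mL for 1 h at 4 C; z-score combines 667 nm fluorescence of each spot with its signal to noise.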 As to conditions: small-molecule microarray, higher = more signal.
Test [19] concerns the target Torsin-1A-interacting protein 1 (Homo sapiens) (UniProt Q5JTV8). The test is described as follows: compound microarray binding of lysate hLAP1 – cell lysate, small-molecule microarray, COS7 lysate, 635/667 nm fluorescence, primary screen (AID 1116). As to conditions: 635 nm fluorescence, higher = more signal.
The target of test [20] is Alpha-bungarotoxin (Bungarus multicinctus) (UniProt P60615). The test is described as follows: compounds binding labelled alpha-BTX control protein – biochemical, small-molecule microarray, Alexa647 label, 635/667 nm fluorescence, artefact control for SMM control protein annotation, profiling panel (AID 1117). As to conditions: alpha-BTX-A647 binding fluorescence, higher = more signal.
Chain of Alpha-bungarotoxin (Bungarus multicinctus) (P60615 whole entry, looked up): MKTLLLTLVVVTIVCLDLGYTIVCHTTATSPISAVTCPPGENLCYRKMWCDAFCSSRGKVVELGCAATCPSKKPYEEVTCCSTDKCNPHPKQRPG

Chain of Left-right determination factor 2 (Homo sapiens) (O00292 whole entry, looked up): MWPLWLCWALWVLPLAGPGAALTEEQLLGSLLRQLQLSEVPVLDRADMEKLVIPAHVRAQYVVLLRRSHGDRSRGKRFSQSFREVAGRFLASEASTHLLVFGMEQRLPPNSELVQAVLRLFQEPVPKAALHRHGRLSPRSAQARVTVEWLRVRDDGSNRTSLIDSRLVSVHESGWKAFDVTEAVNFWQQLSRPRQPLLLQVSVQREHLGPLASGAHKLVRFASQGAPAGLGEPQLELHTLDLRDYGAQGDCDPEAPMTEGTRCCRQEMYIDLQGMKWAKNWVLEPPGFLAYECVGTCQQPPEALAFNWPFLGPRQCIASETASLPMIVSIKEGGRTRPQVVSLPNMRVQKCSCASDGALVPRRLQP
Chain of Epidermal growth factor receptor (Homo sapiens) (P00533 whole entry, looked up): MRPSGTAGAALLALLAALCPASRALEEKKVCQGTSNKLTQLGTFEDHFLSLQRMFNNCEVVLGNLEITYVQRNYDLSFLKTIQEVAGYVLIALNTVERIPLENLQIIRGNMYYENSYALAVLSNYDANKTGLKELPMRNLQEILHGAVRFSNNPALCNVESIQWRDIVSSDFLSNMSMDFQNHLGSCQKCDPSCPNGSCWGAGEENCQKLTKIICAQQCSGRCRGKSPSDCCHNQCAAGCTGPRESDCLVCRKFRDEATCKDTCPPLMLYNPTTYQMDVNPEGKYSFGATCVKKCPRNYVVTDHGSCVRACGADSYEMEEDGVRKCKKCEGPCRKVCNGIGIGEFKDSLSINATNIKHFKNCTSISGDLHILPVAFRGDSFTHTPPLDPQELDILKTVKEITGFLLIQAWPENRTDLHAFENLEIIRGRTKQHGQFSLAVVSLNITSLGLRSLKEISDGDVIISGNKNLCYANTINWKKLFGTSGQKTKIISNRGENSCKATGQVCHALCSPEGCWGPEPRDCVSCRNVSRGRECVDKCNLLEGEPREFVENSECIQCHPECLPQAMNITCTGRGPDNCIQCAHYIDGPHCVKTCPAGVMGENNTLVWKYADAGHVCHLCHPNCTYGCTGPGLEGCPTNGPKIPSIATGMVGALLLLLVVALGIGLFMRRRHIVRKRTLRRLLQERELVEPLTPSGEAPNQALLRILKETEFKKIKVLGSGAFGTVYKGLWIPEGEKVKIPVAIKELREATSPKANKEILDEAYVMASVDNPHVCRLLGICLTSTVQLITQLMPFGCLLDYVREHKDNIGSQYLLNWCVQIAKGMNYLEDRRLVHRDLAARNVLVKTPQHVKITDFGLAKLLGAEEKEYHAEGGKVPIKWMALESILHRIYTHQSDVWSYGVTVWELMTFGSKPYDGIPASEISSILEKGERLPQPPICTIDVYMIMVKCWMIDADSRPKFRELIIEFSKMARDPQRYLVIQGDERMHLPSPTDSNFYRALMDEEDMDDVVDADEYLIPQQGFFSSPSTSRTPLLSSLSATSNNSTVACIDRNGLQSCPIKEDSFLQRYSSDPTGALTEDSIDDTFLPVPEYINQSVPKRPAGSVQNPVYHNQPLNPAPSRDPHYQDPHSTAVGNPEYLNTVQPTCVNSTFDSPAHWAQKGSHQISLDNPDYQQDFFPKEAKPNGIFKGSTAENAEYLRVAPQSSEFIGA
Chain of Follistatin-related protein 3 (Homo sapiens) (O95633 whole entry, looked up): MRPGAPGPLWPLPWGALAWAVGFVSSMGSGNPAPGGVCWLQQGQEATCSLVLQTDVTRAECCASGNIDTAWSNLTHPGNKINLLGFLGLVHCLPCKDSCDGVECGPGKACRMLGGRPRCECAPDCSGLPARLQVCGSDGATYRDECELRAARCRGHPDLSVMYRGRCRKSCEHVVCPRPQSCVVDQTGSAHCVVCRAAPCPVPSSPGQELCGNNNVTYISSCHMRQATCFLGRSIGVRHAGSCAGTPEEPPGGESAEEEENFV
Chain of Fibroblast growth factor 10 (Homo sapiens) (O15520 whole entry, looked up): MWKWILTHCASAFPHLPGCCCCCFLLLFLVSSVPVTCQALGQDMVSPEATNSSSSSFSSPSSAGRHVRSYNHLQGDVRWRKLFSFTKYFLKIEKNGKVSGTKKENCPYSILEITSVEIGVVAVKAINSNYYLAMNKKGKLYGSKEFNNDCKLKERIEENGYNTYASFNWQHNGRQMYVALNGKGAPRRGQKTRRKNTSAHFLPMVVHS
Chain of Torsin-1A-interacting protein 1 (Homo sapiens) (Q5JTV8 whole entry, looked up): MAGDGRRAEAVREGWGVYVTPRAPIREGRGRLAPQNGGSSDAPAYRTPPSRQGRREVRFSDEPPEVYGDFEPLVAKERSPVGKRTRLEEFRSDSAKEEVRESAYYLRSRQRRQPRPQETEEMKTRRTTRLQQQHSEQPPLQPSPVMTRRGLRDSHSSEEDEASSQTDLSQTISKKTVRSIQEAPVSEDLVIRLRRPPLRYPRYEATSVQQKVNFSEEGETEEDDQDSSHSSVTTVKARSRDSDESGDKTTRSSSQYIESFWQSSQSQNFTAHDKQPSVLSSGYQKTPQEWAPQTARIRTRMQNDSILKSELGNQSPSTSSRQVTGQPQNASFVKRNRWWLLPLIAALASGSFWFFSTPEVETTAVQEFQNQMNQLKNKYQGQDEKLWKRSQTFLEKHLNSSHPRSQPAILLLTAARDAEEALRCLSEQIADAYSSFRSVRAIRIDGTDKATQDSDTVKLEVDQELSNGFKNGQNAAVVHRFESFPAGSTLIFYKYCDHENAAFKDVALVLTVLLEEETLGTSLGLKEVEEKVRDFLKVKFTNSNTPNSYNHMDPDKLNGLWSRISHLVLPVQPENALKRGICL
Chain of Dickkopf-related protein 1 (Homo sapiens) (O94907 whole entry, looked up): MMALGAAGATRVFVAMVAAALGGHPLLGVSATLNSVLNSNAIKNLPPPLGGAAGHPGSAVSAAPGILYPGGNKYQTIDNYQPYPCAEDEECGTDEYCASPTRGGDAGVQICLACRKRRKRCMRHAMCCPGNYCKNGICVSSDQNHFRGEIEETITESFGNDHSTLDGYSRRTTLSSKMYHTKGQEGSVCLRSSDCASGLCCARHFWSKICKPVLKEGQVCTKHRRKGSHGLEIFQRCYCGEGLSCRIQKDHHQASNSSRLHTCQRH

As for `CCOC(=O)[C@H](Cc1ccccc1)NC(=O)CCC1CC(OC(=O)NCCc2ccc(F)cc2)CC2(CCCC(COC(=O)NCC(c3ccccc3)c3ccccc3)O2)O1` (stereo not given in full), the composite z-score in test [1] is 0.892; in test [2], -0.273; in test [3], -0.368; in test [5], 0.617; in test [6], 0.729; in test [7], 0.374. Besides, the composite z-score in test [8] was 0.979; in test [9], 0.898; in test [10], -0.235; in test [11] it was 1.33; in test [13], 0.414; in test [14] it was 0.53. The composite z-score is -0.658 in test [15]; -0.124 in [16]; -0.0146 in test [17]; -0.0496 in test [18]; 2.49 in [19]; 0.0051 in [20]. In addition, the z-score in test [4] is 0.378 (inactive); in test [12], 0.0395.
In the case of `CO[C@H]1COC(=O)[C@@H]2CCCN2C(=O)[C@@H](C)COC(=O)CC=C[C@@H]1C`, the composite z-score in test [1] was 0.474; in test [2], -0.342; in test [3], -0.919; in test [5], 0.618; in test [6], 1.05; in [7] it was 1.15. The composite z-score in [8] is 1.11; in test [9] it was 1.1; in test [10] it was -0.24; in test [11], -1.03; in test [13] it was 1.2; in test [14] it was 0.212. The composite z-score in test [15] is -0.823; in test [16], -0.13; in test [17] it was -0.0793; in [18], -0.0209; in test [19], 0.626; in test [20], -1.16. Further, the values for the z-score in test [4] and in test [12] were 0.00841 (inactive) and -0.496, respectively.
Consider `COc1ccc(O[C@H]2C=C[C@@H](c3ccccc3)O[C@@H]2COC(=O)CCC(C)=NOC(C)CN2CCCCc3nc(C)c(C)cc32)cc1` (stereo not given in full), for which the composite z-score in test [1] was 1.42; in [2], -0.0789; in test [3] it was 0.208; in [5] it was -0.154; in test [6] it was -0.86; in [7], -0.457. Moreover, the composite z-score is -0.106 in [8]; -0.0649 in [9]; 1.36 in test [10]; 0.36 in test [11]; -0.106 in test [13]; -0.959 in test [14]. In addition, the composite z-score is -0.203 in test [15]; -0.157 in test [16]; -0.138 in test [17]; -0.158 in [18]; 0.168 in test [19]; -0.47 in test [20]. Further, the figures for the z-score in test [4] and in [12] were -0.665 (inactive) and -0.239, respectively.
Turning to `O=C1[C@H]2[C@H]3[C@H](O)[C@H](O)CC(=NO[C@@H]4O[C@H](CO)[C@@H](O)[C@H](O)[C@H]4O)[C@H]3CC[C@H]2C(=O)N1Cc1ccccc1`, the composite z-score in test [1] is 0.366; in [2], -0.223; in test [3], -0.752; in test [5] it was 0.437; in [6] it was 0.656; in [7], 0.426. For the same compound, the composite z-score in test [8] is 0.0042; in [9], -0.566; in test [10], -1.42; in [11] it was 0.386; in [13], 0.652; in [14], -0.058. The composite z-score in test [15] is -0.534; in [16] it was 0.0044; in [17] it was -0.209; in test [18], 0.124; in [19], 0.135; in [20], 0.784. Moreover, the figures for the z-score in [4] and in [12] were -0.741 (inactive) and 0.322, respectively.
In the case of `O=C1[C@H]2[C@H]3[C@H](O)[C@H](O)CC(=NO[C@@H]4O[C@H](CO)[C@@H](O)[C@H](O)[C@H]4O)[C@@H]3CC[C@H]2C(=O)N1Cc1ccccc1`, the composite z-score in [1] is 0.133; in [2], -0.195; in test [3] it was -0.269; in test [5], 0.503; in test [6], -0.817; in test [7], 0.331. Moreover, the composite z-score in test [8] is -0.0746; in [9], -0.0034; in test [10], -1.43; in test [11], 0.33; in test [13], 0.792; in test [14] it was -0.225. Besides, the composite z-score in test [15] was -1.24; in test [16], -0.136; in [17] it was 0.225; in [18] it was -0.433; in [19], 0.392; in test [20] it was -0.187. The z-score in [4] was -0.847 (inactive); in test [12] it was 0.506.
As for `CN(C)C(=O)[C@@]1(Cc2ccccc2)N=C(c2ccc(OCCCO)cc2)O[C@H]1c1ccccc1CN=[N+]=[N-]`, the composite z-score was 1.2 in [1]; 1.44 in test [2]; 1.35 in test [3]; 1.47 in test [5]; 0.777 in test [6]; -0.194 in [7]. For the same compound, the composite z-score is 0.732 in test [8]; 0.0591 in [9]; 0.784 in test [10]; 1.1 in test [11]; -0.068 in [13]; 2.47 in [14]. Besides, the composite z-score in test [15] is 1.26; in test [16], 0.313; in test [17], 0.64; in [18], -0.18; in test [19], 2.95; in test [20], 2.62. The z-score in [4] is 0.32 (inactive); in test [12], -2.14.
